High-throughput results from PubChem BioAssay.
Most compounds without a hit are left out; they make up all but 2.2% or so of the library.
Calb FLC: C. albicans growth modulation with fluconazole. C. albicans CaCi-2 (fluconazole-resistant clinical isolate) + fluconazole, Alamar Blue growth, 48 h. growth inhibition, % (concentration not given with the values). 300,000 compounds, 0.57% hits;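 active means growth inhibition above about 58% in most replicates, limit read from the data, passing the limit was not always enough; inconclusive means exactly half the replicates above a set limit; inactive means most replicates below a set limit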;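 further: all wells also contain fluconazole at 8 µg/ml as a sub-toxic cotreatment; 0% = median of DMSO wells and 100% = median of geldanamycin control wells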
Beta cell apopt: blocks beta cell apoptosis. INS-1E cytokine-induced death, ATP luminescence, 48 h; percent of positive-control rescue, neutral wells zero. AID 435005. 300,000 compounds, 0.8% hits. protection from apoptosis, % (test concentration not listed);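 active means Every replicate reaches about 75%, or at least half do and their mean reaches it too, limit read from the data; inconclusive means At least half of replicates reach the limit but their mean does not; inactive means Under half of replicates reach the limit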;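 further: 0% = cytokine-treated negative control wells and 100% = positive control rescue; higher means more ATP so stronger rescue from cytokine killing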
Shn3 inh set2: Schnurri-3 reporter inhibition in Clone20 osteoblasts; 360,000 compounds, 0.52% hits; AID 588674; inhibition, % at 12.5 µM; Clone20 osteoblast Shn3 3'UTR firefly luciferase, 24 h;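 active means mean inhibition of at least 75% with every replicate also reaching 75%; inconclusive means mean inhibition at least 75% but some replicate below; inactive means mean inhibition below 75%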;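 further: 0% = median of neutral control wells and 100% = pilot-screen positive control compound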
PfHsp90 yeast 2: inhibits growth of yeast expressing Plasmodium falciparum Hsp90; S. cerevisiae expressing PfHsp90, BacTiter-Glo ATP, 48 h; yeast lacking PDR1 and PDR3 efflux regulators; inhibition, % at 9.4 µM; 310,000 compounds, 0.32% hits; AID 504621;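 active means every replicate shows inhibition above about 80%, whatever the replicate mean, limit read from the data; inconclusive means mean inhibition reaches the set limit but some replicate falls short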;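 further: 0% = DMSO neutral controls and 100% = 20 µM radicicol positive controls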
CSC inhib: cancer stem cell inhibition. cancer stem cell-like cells viability, luminescence. inhibition, % at 7.5 µM. 300,000 compounds, 1.1% hits; in the data active means inhibition above about 75%; inconclusive means no clear call, values can overlap the other calls; tested in HMLE shEcad cells
The depositor's hits bear a star; ? = inconclusive; · = no result given; ! = not confirmed by another sample.

SMILES	Calb FLC	Beta cell apopt	Shn3 inh set2	PfHsp90 yeast 2	CSC inhib
O=C(/C=C/c1ccccc1O)c1ccco1	28.5	-3.9	-10.0	20.2	17.5
O=[N+]([O-])c1ccc(COc2ccc(-c3[nH]ncc3-c3ccccc3)c(O)c2)cc1	-1.0	24.7	48.6	20.1	118.4*
O=C(O)CCN1CCc2ccccc2C1c1ccncc1 (configuration not stated)	-1.1	0.0	-1.0	-2.6	-0.4
O=C(O)c1ccc2c(c1)C(=O)N(c1cc([N+](=O)[O-])ccn1)C2=O	-5.9	·	0.7	-10.0	·
CCOC(=O)/C(=N/Nc1ccc(OC)cc1)N1CCCc2ccccc21	-3.6	7.5	20.1	-22.2	75.4*
Cc1ccc(Cl)cc1NC(=S)NCc1cccn1C	-8.0	8.2	-6.6	-16.7	·
Oc1ccc(Cl)cc1Sc1cc(Cl)ccc1O	·	·	-7.4	102.0*	·
Cc1ccc(/C=N\NC(=O)/C(=C\Nc2nccc(C)n2)NC(=O)c2ccccc2)cc1	0.0	-5.5	-1.3	9.3	-13.0
COc1ccccc1/C=C1\CCCC2=C1Nc1nnnn1C2c1ccccc1OC (configuration not stated)	·	-19.8	91.0*	-16.3	54.9
CC(Nc1ncnc2ccccc12)c1ccccc1 (configuration not stated)	76.2*	95.7*	88.3*	5.7	22.0
COc1cccc(/C=N/n2c(N)c(S(=O)(=O)c3cccs3)c3nc4ccccc4nc32)c1OC	-0.6	28.1	-14.2	6.6	5.2
CC(C)COC(=O)N1CCN(S(=O)(=O)c2ccc3c(c2)CCC3)CC1	·	-0.7	10.6	-1.3	·
CC1CCN(C2CCN(S(=O)(=O)c3ccc(C(F)(F)F)cc3)CC2)CC1	-11.4	-1.3	16.5	26.1	72.1
CCN1CCN(Cc2ccc(NC(=O)c3ccc(C)c(NC(=O)C(=O)c4c[nH]c5ccccc45)c3)cc2C(F)(F)F)CC1	66.4	110.4*	?	4.9	101.7*!
CC(CC(=O)c1ccccc1)=NCC(O)CN=C(C)CC(=O)c1ccccc1 (configuration not stated)	·	·	11.7	·	·
CN(CC(=O)Nc1ccc(F)cc1)C(=O)Cn1cnc2ccc([N+](=O)[O-])cc2c1=O	·	-3.0	-0.6	6.4	-4.6
Cc1ccc(NC(=O)/C=C/c2ccc3c(c2)OCO3)nc1	-1.6	-5.2	-113.6	-1.6	109.6*
CC(=O)Nc1ccc(S(=O)(=O)N2CCN(Cc3csc(C)n3)CC2)cc1	1.4	-1.7	-10.4	9.9	-6.9
O=C(CN1CCCCCC1)Nc1ccccc1Oc1ccccc1	-1.5	2.4	27.7	·	79.6*
CCC(=O)NNc1ccc(Br)cc1	-30.9	3.7	-23.0	29.7	80.3*
CCCCC[C@H]1CN(Cc2ccc(OC)cc2)C(=O)[C@@H]1CC(=O)NCc1ccccc1	3.3	-0.3	88.6*	-7.9	9.4
O=C1C2C(c3ccccc3)(C(=O)N1c1ccc(Cl)cc1)C2(c1ccccc1)c1ccccc1 (configuration not stated)	?	0.6	32.3	14.3	75.4*
CCOC(=O)C1=C(C)N=C2SCCC(=O)N2C1c1sccc1C (configuration not stated)	-0.8	10.2	3.8	-22.6	15.3
CCc1ccc(-n2c(O)c(C=NCCN(CC)CC)c(=O)[nH]c2=O)cc1	·	·	95.8*	·	·
Cc1[nH]c2ccccc2c1CN1CCC(Cc2ccccc2)CC1	59.5	103.7*	18.5	6.9	62.7
SMILES	Calb FLC	Beta cell apopt	Shn3 inh set2	PfHsp90 yeast 2	CSC inhib
CCOC(=O)c1ccc(N2C(=O)CC(N3CCN(Cc4ccccc4)CC3)C2=O)cc1 (configuration not stated)	-4.0	-4.7	1.0	5.3	6.5
CC(=O)[C@]1(O)Cc2c(O)c3c(c(O)c2[C@@H](O[C@H]2C[C@H](N)[C@H](O)[C@H](C)O2)C1)C(=O)c1ccccc1C3=O	77.6*	15.4	·	·	85.7*
Cc1ccn2c(NCc3ccccc3)c(-c3cccc(SC4CCCCC4)c3)nc2c1	·	-1.0	-16.7	3.9	98.8*
COC(=O)c1ccc(/C=C/c2c(-c3ccsc3)sc3ccccc23)cc1	-8.2	-2.7	-3.7	-15.7	94.2*
O=C(/C=C/c1ccccc1[N+](=O)[O-])c1ccccc1Br	5.0	-7.3	21.6	103.5*	84.3*
O=C1CSC(=Nc2cccc(Cl)c2Cl)N1	36.3	-13.3	-2.9	6.8	-10.7
c1ccc(CN2CCC(Nc3nc(-c4cccs4)nc4ccccc34)CC2)cc1	17.3	24.0	-6.4	-0.1	109.2*
O=C1c2ccccc2NC(c2ccc(-c3ccc(F)cc3)o2)N1O (configuration not stated)	·	-1.4	-109.4	-10.7	16.7
